GALK inhibitor – blocks human galactokinase activity; Potency, µM (highest dose often 57.5 µM), inactives show at the highest dose activity change, negative = inhibition, hits mostly inhibitors; AID 1868; Purified GALK, Kinase-Glo residual ATP luminescence; 270,000 tested, 0.007% active; note: potency is the fitted concentration of half-maximal effect
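GALK at 5 nM final was combined with compound, 35 uM ATP and 100 uM galactose in HEPES pH8.0 with MgCl2 and DTT. The reaction ran one hour at room temperature before luminescent ATP detection.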
FBPA coupling cs – coupling enzyme interference in Giardia aldolase counter-screen. coupling enzyme system counterscreen, AmpLite Red fluorescence. activity change, negative = inhibition, % at 58.2 µM, hits read low. 290,000 tested, 0.67% active. AID 2472; in the data active = activity change below about -30%
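First, compound is pin-transferred into glyceraldehyde-3-phosphate coupling-enzyme reagent at 57.5 uM final and held 10 min at RT. Next, substrate, coupling system and AmpLite Red are added. After 20 min RT, fluorescence (525/598 nm) is read.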
VP16 counter – inhibits Gal4-VP16 luciferase reporter, ROR gamma counter-screen; Drosophila S2 Gal4-VP16 UAS-luciferase, luminescence, 20 h; Potency, µM (highest dose often 53.6 µM), for the others: top-dose activity, negative = inhibition, hits mostly inhibitors; 310,000 tested, 3.5% active;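 note: Gal4-VP16 expression switched on by copper sulfate through the metallothionein promoter; potency is the fitted concentration of half-maximal effect; nearly all actives have a fitted effect of over 50% in size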
rTrxR1 inhibitor – blocks rat thioredoxin reductase 1 | recombinant rTrxR1, NADPH fluorescence consumption, selenite substrate | AID 588453 | 390,000 tested, 1% active | O89049 | Potency, µM (doses to about 114 µM), for the others: at the highest dose activity change, negative = inhibition, most hits filed as inhibitors; note: potency is the fitted concentration of half-maximal effect; nearly all actives have a fitted effect of over 65% in size
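Rat TrxR1 (90 nM in the dispensed reagent) was pre-reduced with 400 uM NADPH for 5 min at room temperature, then incubated with compound for 15 min. After 400 uM selenite was added, NADPH fluorescence (Ex 340/Em 450 nm) was followed for 8 min.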
TrxR1 substrate – rat thioredoxin reductase 1 substrate activity; 390,000 tested, 0.01% active; AID 588456; Potency, µM (titrated, usually from 114 µM), without a hit: top-dose activity change, negative = substrate turnover; purified TrxR1 substrate turnover, NADPH consumption readout; note: potency is the fitted concentration of half-maximal effect; nearly all actives have a fitted effect of over 50% in size
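Rat TrxR1, dispensed at 90 nM, was prereduced with 400 uM NADPH (final) for 5 min at ~22 deg C, then incubated with compound 15 min before 400 uM selenite. A first-read NADPH fluorescence drop versus no-compound background flagged substrates.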
RORgamma inh – blocks mouse ROR gamma transcriptional activity; Drosophila S2 Gal4-RORgamma UAS-luciferase reporter, 20 h; AID 2551; P51450; 310,000 tested, 5.4% active; Potency, µM (highest dose often 53.6 µM), for inactives: at the top dose activity change, negative = inhibition, usual class: inhibitors; note: potency is the fitted concentration of half-maximal effect; nearly all actives have a fitted effect of over 60% in size
Target sequence (P51450 whole entry, looked up, the tested form may be a part): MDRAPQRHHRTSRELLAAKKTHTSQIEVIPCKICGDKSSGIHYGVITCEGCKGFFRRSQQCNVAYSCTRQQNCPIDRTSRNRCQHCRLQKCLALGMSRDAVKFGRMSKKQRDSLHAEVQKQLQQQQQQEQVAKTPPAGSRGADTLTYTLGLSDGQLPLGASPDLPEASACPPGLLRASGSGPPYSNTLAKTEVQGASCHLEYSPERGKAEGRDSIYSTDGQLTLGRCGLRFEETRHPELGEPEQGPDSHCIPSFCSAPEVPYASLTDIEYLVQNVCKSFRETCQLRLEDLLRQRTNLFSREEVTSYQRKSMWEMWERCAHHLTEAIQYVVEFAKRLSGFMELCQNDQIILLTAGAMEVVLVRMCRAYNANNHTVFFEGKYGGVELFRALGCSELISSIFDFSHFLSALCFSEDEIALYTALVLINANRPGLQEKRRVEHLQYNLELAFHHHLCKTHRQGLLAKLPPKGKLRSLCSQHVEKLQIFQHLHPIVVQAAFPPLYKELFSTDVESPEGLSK
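Stably transfected Drosophila Schneider cells are the test system, with ROR gamma fused to Gal4 and luciferase under UAS control; luminescence is read after 20 hr of 700 uM copper sulfate induction at ambient temperature.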
* marks the source's active call; other numbers are inactive results; ? = inconclusive; / = no result shown; ! = not confirmed by another sample; [ ] = another dose, or the depositor's remark. Most compounds without a hit are left out; they make up all but 5.9% or so of the library. Unless noted, calls come from the whole dose curve; as a rule, active = well fitted curve in the direction sought with a large enough effect; inconclusive = small, poorly fitted or top-dose-only effect, or another doubt; inactive = no such curve, though single readings can be large; an effect the other way counts as inactive or inconclusive. % is set by controls: 0 for no effect and ±100 for the full control effect.

SMILES	GALK inhibitor	FBPA coupling cs	VP16 counter	rTrxR1 inhibitor	TrxR1 substrate	RORgamma inh
Cc1noc(C)c1COC(=O)CCC(=O)c1ccc(F)cc1	0%	-3	8%	1%	5%[57.1 µM]	-5%
O=C1CS/C(=N/N=C/c2ccc(OS(=O)(=O)c3ccccc3)cc2)N1	-1%	0	?	19%[57.1 µM]	2%[57.1 µM]	-16%
O=C(COC(=O)c1ccccc1)NC(=O)NC1CCCC1	/	/	/	2%[57.1 µM]	1%[57.1 µM]	/
Cc1ccc(-c2noc(-c3ccccc3F)n2)cc1	-1%	-3	?	7%[57.1 µM]	7%[57.1 µM]	-32%
Cc1ccc(CNc2ccc3c(c2)ncn3C(C)(C)C)cc1	0%	-3	?	16%	12%	1.4µM*
CC(C)c1nc(SCC(=O)c2ccc(F)cc2)c2ccccc2n1	10%	-1	?	29%	-7%	5.6µM*
CCNC(=S)NNc1nncc2ccccc12	-7%	-1	3.2µM*	17%[57.1 µM]	-3%	0.5µM*
O=C(NC(=S)Nc1ccccc1O)c1cccnc1	3%	2	?	20%	13%	11µM*
Oc1ccc(Cl)c2cccnc12	/	-1	3.2µM*!	-15%	-11%	1.8µM*
COC(=O)c1ccc(-c2ccc(/C=N/N3C(=O)C4C5C=CC(C6CC56)C4C3=O)o2)cc1 (stereo not drawn)	2%	-4	-3%	20µM*	21%	1%
C=C1CCC2C(C)(CO)C(O)CCC2(C)C1C/C=C1\C(=O)OCC1O (stereo not drawn)	/	7	-22%	3%	5%	13µM*
O=C(COC(=O)c1ccccc1C(=O)c1ccc(Cl)c([N+](=O)[O-])c1)NC1CCCCCC1	-3%	1	?	?	2%[57.1 µM]	4.5µM*
O=C(COc1ccccc1)OCC(=O)c1ccc(O)cc1O	/	/	/	-1%	-11%	/
CCN(CCCn1c(=S)[nH]c2ccc(N3CCOCC3)cc2c1=O)c1ccccc1	-3%	-1	?	26%[57.1 µM]	13%[57.1 µM]	4µM*
COc1cc2[nH]c(=S)nc(NCCC(C)C)c2cc1OC	14%	-1	8.9µM*	-10%	5%	4.5µM*
COc1ccc(CCNC(=O)CCS(=O)(=O)c2ccc3nc(C)sc3c2)cc1OC	/	0	8%	9%[57.1 µM]	-1%[57.1 µM]	2%
Cc1nn(-c2ccccc2)c2sc(C(=O)NC3CCCCC3)cc12	0%	-1	0%	21%	-3%	18%
CCOC(=O)c1cc(CC)sc1/N=C/C1=C(O)CC(C)(C)CC1=O	0%	-8	6%	-34%	1%	14%
O=Nc1c(-c2ccccc2)[nH]n(-c2ccccc2)c1=O	1%	2	16µM*	29%	4%	?
Cc1ccc(S(=O)(=O)Nc2nc3ccccc3nc2NCc2ccco2)cc1C	-3%	8	-1%	-6%	34%	36%
CC(=O)OC1CC[C@]2(C)C(CC(OC(C)=O)[C@@]3(C)C4=CC(=O)OC(c5ccoc5)[C@]4(C)CCC23)C1(C)C (stereo partly drawn)	/	0	-1%	/	/	13µM*
O=[N+]([O-])c1cccc(-c2nnc(CNC3CC3)o2)c1	9%	-3	12%	7%[57.1 µM]	-1%	-16%
O=C(Nc1ccon1)c1ccc(N2CCCCC2)c([N+](=O)[O-])c1	2%	0	-9%	31%	4%	-1%
C=CCc1c(C)nc(SC)nc1Nc1ccc(C)cc1	-1%	-7	3%	-6%[57.1 µM]	3%[57.1 µM]	10µM*
COc1ccc(Nc2nc(-c3cc4cccc(OC)c4oc3=O)cs2)cc1	2%	0	-30%	-9%	-10%	-2%
SMILES	GALK inhibitor	FBPA coupling cs	VP16 counter	rTrxR1 inhibitor	TrxR1 substrate	RORgamma inh
COC(=O)c1ccc([C@@H]2Nc3c(OC)ccc(C)c3[C@@H]3C=CC[C@@H]32)cc1	/	/	/	56µM*	0%	/
C[C@H]1C[C@@H]2[C@H]3CCC4=CC(=O)C=C[C@@]4(C)[C@@]3(Cl)[C@@H](O)C[C@]2(C)[C@]1(OC(=O)c1ccco1)C(=O)CCl	/	-4	-22%[17 µM]	/	/	?
COCCN1C(=O)/C(=C/c2cc3c(cc2Br)OCO3)NC1=S	0%	-8	?	18%[57.1 µM]	-8%	11µM*
O=C(O)c1ccccc1NS(=O)(=O)c1ccc(NNC(=S)Nc2ccc(OC(F)F)cc2)c([N+](=O)[O-])c1	0%	14	-16%	50µM*	-17%	-27%
CSc1ccc(-c2nc(CSCC(=O)NC3CC3)c(C)o2)cc1	2%	-2	?	-17%	9%	8.9µM*
COc1ccc(N2C(=O)/C(=C\c3ccco3)N=C2SCC(=O)N(C(C)C)C(C)C)cc1Cl	2%	-6	10µM*	-21%	-14%	?
C/C(=N/NC(=O)c1cccc(C)c1)c1c(O)cc(C)oc1=O	-4%	-1	3.5µM*	-17%[57.1 µM]	-1%[57.1 µM]	?
COc1cccc(N2CC(O)=C(c3ccccc3)C2=N)c1	-1%	4	-10%	0%	-4%	31%
O=C(CSc1nnc(-c2ccc(F)cc2)c2ccccc12)Nc1c(F)cccc1F	0%	1	-29%	-8%	-9%	?
Cc1ccc(C2=C(O)C(=O)C(c3ccc(C)cc3)=C(O)C2=O)cc1	/	/	/	-4%[11.4 µM]	5%[11.4 µM]	/
O=C(N/N=C/c1cc(Cl)cc([N+](=O)[O-])c1O)C1CC1	/	3	2µM*	-5%	-16%	0.63µM*
Nc1nc(SCc2c(Cl)cccc2Cl)n[nH]1	1%	-3	14%	31%[57.1 µM]	15%[57.1 µM]	10%
O=c1c(Oc2ccccc2F)coc2cc(OCc3cnn(-c4ccccc4)c3)ccc12	1%	1	2%	-7%	-5%	-10%
CC1=C(/C=C/C(C)=C/C=C/C(C)=C/C(=O)Nc2ccc(O)cc2)C(C)(C)CCC1	/	-15	5µM*!	?	?	4.5µM*!
C#CCOCCOCCOCCNc1nc(N2CCN(C(=O)[C@H](CCC(=O)O)n3cc([C@@H](N)[C@H](C)CC)nn3)CC2)nc(N2CCN(C(=O)[C@H](CCC(=O)O)n3cc([C@@H](N)CC(N)=O)nn3)CC2)n1	/	/	/	-8%	2%	/
Cc1ccccc1-c1nc(NCc2cccs2)c2ccccc2n1	/	-2	-5%	/	/	31%
Cc1cc[n+](C(C)C(=O)c2ccc(-c3ccccc3)cc2)cc1 (stereo not drawn)	-3%	0	10µM*	12%[57.1 µM]	15%[57.1 µM]	?
CCOC(=O)c1c(NC(=O)c2cccc(N3C(=O)CCC3=O)c2)sc(C)c1C	1%	1	10%	25%	17%	?
C[C@@H](/C=C\c1cccc(Oc2ccc(F)cc2)c1)N(O)C(N)=O	/	-8	-1%	/	/	-21%

Bioassay records deposited in PubChem BioAssay by National Center for Advancing Translational Sciences (NCATS).
